Bioassay records deposited in PubChem by Broad Institute.
The list is a sample of the results.
aSyn 5UTR act = Activators via SNCA 5'UTR binding, MLPCN. 300,000 compounds, 7.1% hits. activity score, % (tested at 7.5 µM), hits read low. alpha-synuclein 5'UTR reporter, activators screen. AID 1814, 2009; in the data active = activity score below about -60%
Starred values were filed as active, the others as inactive.

`Cc1cc(C(=O)CSc2nnnn2C)c(C)n1C1CC1` gave aSyn 5UTR act -69*.
For Cc1ccc2nc(-c3ccc(NC(=S)NC4CC(C)(C)NC(C)(C)C4)cc3)sc2c1 the results were aSyn 5UTR act 121.
N/C(=C\C(=O)c1cc(Cl)ccc1O)C(Cl)(Cl)Cl was read as aSyn 5UTR act -80*.
`Cc1noc(C)c1COc1ccc(C(=O)Nc2ncccc2O)cc1` gave aSyn 5UTR act -67*.
`Cc1cc(=O)oc2cc(OCC(=O)Nc3ccc(N4CCC(C)CC4)cc3)ccc12` gave aSyn 5UTR act -70*.
Screening Cc1nn(-c2nc3ccccc3s2)c(N)c1-c1ccccc1 returned aSyn 5UTR act -224*.
COc1cccc(-c2nc(-c3ccncc3)no2)c1 was read as aSyn 5UTR act -114*.
`COC(=O)c1ccc(N=NN2CCOCC2)cc1` gave aSyn 5UTR act -147*.
Screening Cc1ccc(C(=O)Nc2ccc3c(c2)OCCO3)cc1 returned aSyn 5UTR act 89.
Screening CCOC(=O)c1cc(-c2ccc(N)cc2)sc1N returned aSyn 5UTR act -76*.
`Cc1cc(C(=O)Nc2ccccc2)oc(=O)c1` gave aSyn 5UTR act -85*.
Screening N#C/C(C(=O)c1ccccc1)=C1/CCCCCN1 returned aSyn 5UTR act -113*.
CCOC(=O)Cn1c(S(=O)(=O)Cc2ccccc2Cl)nc(-c2ccccc2)c1-c1ccccc1 was read as aSyn 5UTR act 54.
`Cc1cc(-c2ccccc2)nc(Cl)c1C#N` gave aSyn 5UTR act -80*.
Cc1cc(-c2ccccc2)nc(N/N=C/c2ccccc2F)n1 was read as aSyn 5UTR act -160*.
Screening COc1ccc(NC(=O)CSC2CCCCC2)cc1 returned aSyn 5UTR act -158*.
Screening COC(=O)c1ccc(N)c(N=CC2=C(O)CC(C)(C)CC2=O)c1 returned aSyn 5UTR act -172*.
`O=c1c(Cl)c(O)c2cccc3c4ccccc4n1c23` gave aSyn 5UTR act -64*.
Cc1ccc2nc(CSc3nc(C)ccc3C#N)[nH]c2c1 was read as aSyn 5UTR act 79.
`CS(=O)(=O)N1CCN(c2ccc(NC(=O)c3ccc([N+](=O)[O-])o3)cc2)CC1` gave aSyn 5UTR act 72.
C=CCSc1nnc(NC(=O)c2ccc(Cl)nc2)s1 was read as aSyn 5UTR act -77*.
O=C(O)c1ccc(N=NNc2cccc([N+](=O)[O-])c2)cc1 was read as aSyn 5UTR act -107*.
For COc1cccc(N/C=C/c2onc(C)c2[N+](=O)[O-])c1 the results were aSyn 5UTR act -151*.
For C/C(=N\NC(=O)c1cc(-c2cccnc2)nc2ccccc12)c1ccc(O)cc1O the results were aSyn 5UTR act 105.
`Cc1ccc2nc(-c3ccc(S(=O)(=O)N4CCCCC4)cc3)cn2c1` gave aSyn 5UTR act -81*.
For COc1ccc(/C=C2\SC(=S)N(CC3CCCO3)C2=O)cc1 (stereo not drawn) the results were aSyn 5UTR act -89*.
For CCOc1ccc(Nc2cc(C)nc(-n3nc(C)cc3C)n2)cc1 the results were aSyn 5UTR act 63.
`Oc1ccc(Br)cc1/C=N/N1CCCCC1` gave aSyn 5UTR act -221*.
CN(C)c1ccc(/C=N\NC(=O)c2csnn2)cc1 was read as aSyn 5UTR act -146*.
Screening O=C(Nc1ccc(Oc2c(F)c(F)c(F)c(F)c2F)cc1)OC1CCN2Cc3ccccc3N=C12 (stereo not drawn) returned aSyn 5UTR act 104.
`CCc1ccc(-c2nc(CSCC(=O)NCc3ccco3)c(C)o2)cc1` gave aSyn 5UTR act 77.
Screening Cc1ccc(O)c(N=NC2=C(O)CC(C)(C)CC2=O)c1 returned aSyn 5UTR act 65.
Cc1cc(C)c2c(NC(=O)CCl)nn(C)c2n1 was read as aSyn 5UTR act -65*.
For CN(C)S(=O)(=O)c1cccc(NC(=O)c2ccc3c(c2)OCCO3)c1 the results were aSyn 5UTR act -119*.
For C/C(=N\NC(=O)c1ccc(Cl)cc1)c1ccccn1 the results were aSyn 5UTR act -63*.
Screening Cc1ccnc(Nc2nc(-c3ccc(O)cc3)cs2)c1 returned aSyn 5UTR act -232*.
Nc1nc(SCc2ccccc2)ns1 was read as aSyn 5UTR act -89*.
Screening Cc1c(Br)c(C(=O)N2CCc3ccccc32)nn1C returned aSyn 5UTR act -127*.
`O=C(Nc1ccccc1Cl)c1ccc2nccnc2c1` gave aSyn 5UTR act -96*.
`CC(=O)c1cnc2nc(SCc3ccccc3C)nn2c1C` gave aSyn 5UTR act -75*.
Cc1ccc(S(=O)(=O)Nc2cc(Cl)c(O)c3ncccc23)cc1 was read as aSyn 5UTR act 77.
Screening O=[N+]([O-])c1cccnc1NCCc1ccccc1 returned aSyn 5UTR act -159*.
`Cc1cc(/C=N/Nc2nc(N)ncc2[N+](=O)[O-])c(C)n1-c1ccccc1F` gave aSyn 5UTR act 73.
For Cc1cnc(NC(=O)CC(C)c2ccccc2)s1 (stereo not drawn) the results were aSyn 5UTR act -196*.
CCOc1ccc(-c2cc(C(=O)O)c3ccccc3n2)cc1 was read as aSyn 5UTR act -83*.
`O=C(Nc1nc2c(Cl)cccc2s1)c1ccc(Br)o1` gave aSyn 5UTR act -131*.
`COc1ccc(-c2nc(CCl)cs2)cc1` gave aSyn 5UTR act -142*.
Screening c1ccc(CSc2nnc(-c3cccs3)o2)cc1 returned aSyn 5UTR act -170*.
`CCCCN1CN=C(Nc2nc3ccccc3o2)NC1` gave aSyn 5UTR act -136*.
`CC(C)OC(=O)Cn1nnc2c(cnn2-c2ccccc2)c1=O` gave aSyn 5UTR act -98*.
Screening CC(C)(C)C(=O)N1CCN(c2nc3ccccc3s2)CC1 returned aSyn 5UTR act -119*.
CCOc1ccc(N2Cc3ncccc3C2=O)cc1 was read as aSyn 5UTR act -103*.
For O=C(Nc1ccccc1)NC1CCCCC1 the results were aSyn 5UTR act -66*.
For Cc1ccc(-n2ncc3c(NCc4ccccc4)ncnc32)cc1 the results were aSyn 5UTR act -189*.
Screening CCN(CC)c1ccc(/C=N/N2CCOCC2)c(O)c1 returned aSyn 5UTR act -157*.
Screening CCOc1ccc(OCc2ccc(C(=O)NC(C)(C)C)o2)cc1 returned aSyn 5UTR act -70*.
For Cc1ccnc(NC(=O)CNC(=O)c2sc3ccccc3c2Cl)c1 the results were aSyn 5UTR act -216*.
CCSc1nnc(Nc2ccc(C)cc2)s1 was read as aSyn 5UTR act -161*.
For O=C(O)c1cccc(N/N=C/c2cc(Br)cc(Br)c2O)c1 the results were aSyn 5UTR act -232*.
CCCCN1CCc2c([nH]c3ccccc23)C1=O was read as aSyn 5UTR act -128*.
Screening Cn1c(/C=C/c2ccc(Cl)cc2Cl)c([N+](=O)[O-])c(=O)n(C)c1=O returned aSyn 5UTR act -204*.
Screening Cc1c(NC(=O)c2cc(-n3cnnc3)ccc2Cl)cccc1-c1nc2ccccc2s1 returned aSyn 5UTR act -90*.
O=C(N/N=C/c1cc(Br)cs1)c1c[nH]c2ccccc12 was read as aSyn 5UTR act -68*.
Cc1cc(C(=O)CSc2ccc(F)cc2)cc(C)c1O was read as aSyn 5UTR act -109*.
O=C(Nc1ccc2c(c1)ncn2C1CCCCC1)c1ccco1 was read as aSyn 5UTR act -117*.
